Measurements as given in ChEMBL document CHEMBL4296182, “CO-ADD screening of NIH NCI Diversity Set V”.
For part of these data: Potency and affinity values are given separately.

Columns and labels:
[1] = system: Staphylococcus aureus; assay: Antibacterial activity against Staphylococcus aureus MRSA ATCC 43300 (CO-ADD:GP_020); MIC in CAMBH media using NBS plates, by Resazurin F(560/590); assay type: functional; details: Concentration 20 uM, ASSAY_TEST Inhibition of Bacterial Growth, detection method Resazurin, Fluorescence (ex560/em590), MEDIA CAMHB, plate type 384well, CORNING #3640, time 18 hr
[2] = system: Acinetobacter baumannii; assay: Antibacterial activity against Acinetobacter baumannii ATCC 19606 (CO-ADD:GN_034); MIC in CAMBH media using NBS plates, by Resazurin F(560/590); assay type: functional; details: Concentration 20 uM, ASSAY_TEST Inhibition of Bacterial Growth, detection method Resazurin, Fluorescence (ex560/em590), MEDIA CAMHB, plate type 384well, CORNING #3640, time 18 hr
[3] = system: Escherichia coli; assay: Antibacterial activity against Escherichia coli ATCC 25922 (CO-ADD:GN_001); MIC in CAMBH media using NBS plates, by Resazurin F(560/590); assay type: functional; details: Concentration 20 uM, ASSAY_TEST Inhibition of Bacterial Growth, detection method Resazurin, Fluorescence (ex560/em590), MEDIA CAMHB, plate type 384well, CORNING #3640, time 18 hr
[4] = system: Klebsiella pneumoniae; details: Concentration 20 uM; ASSAY_TEST Inhibition of Bacterial Growth; detection method Absorption (OD600); MEDIA CAMHB; plate type 384well; NBS; CORNING #3640; time 18 hr
[5] = system: Candida albicans; details: 20 µM
[6] = system: Cryptococcus neoformans; details: Concentration 20 uM; ASSAY_TEST Inhibition of Fungal Growth; detection method Resazurin; Absorption (OD600-OD570); plate type 384well; NBS; CORNING #3640

| SMILES | Inhibition [1] [%] | Inhibition [2] [%] | Inhibition [3] [%] | Inhibition [4] [%] | Inhibition [5] [%] | Inhibition [6] [%] |
| --- | --- | --- | --- | --- | --- | --- |
| CC(C)(C)c1ccc(C(=O)N2CCOC23CCCCC3)cc1 | 6.69 | 7.06 | 4.56 | 2.74 | 2.86 | -8.62 |
| CC(C)(C)C1=NN=C2c3ccccc3C(=O)C21 (centres undefined) | -4.27 | 3.03 | -6.26 | 1.25 | 5.03 | -9.6 |
| COc1ccc(C(=S)N2CCN(c3ccccc3Cl)CC2)cc1OC | 21.01 | 9.29 | 8.55 | 6.8 | 6.76 | -9.03 |
| Cn1c(=O)c2c(nc(Cc3ccc(N)cc3)n2C)n(C)c1=O | 12.3 | 8.51 | 1.69 | 16.58 | -1.67 | -5.25 |
| Cc1cccc2c1c1ccc3c(c1n2C)C(=O)C=CC3=O | -3.83 | -13.4 | 14.66 | 10.43 | 16.9 | 1.61 |
| Cc1cccc(C(O)C(O)c2cccc(C)n2)n1 (centres undefined) | 7.22 | -14.61 | 8.35 | 7.91 | 0.07 | -7.77 |
| CC1CCC(C(C)C)C(NC(=O)c2ccncc2)C1 (centres undefined) | 7.04 | -17.65 | 6.28 | 10.65 | -0.85 | -11.13 |
| CC(C)(C)NC(=O)c1ccc(C(=O)NC(C)(C)C)cc1 | -9.07 | -9.96 | 2.15 | 15.3 | 8.15 | -7.37 |
| Cn1cnc([N+](=O)[O-])c1N=C(N)N | -12.1 | -2.18 | 11.15 | 7.43 | -4.73 | 1.78 |
| COC1=CC(C)C2CC3OC(O)CC4C(C)=C(OC)C(=O)C(C2(C)C1=O)C34C (centres undefined) | 7.24 | 8.28 | -3.89 | 9.99 | 3.92 | 7.39 |
| CC(=O)OCC1OC(COC(C)=O)(c2ccc(C)cc2)C(OC(C)=O)C1OC(C)=O (centres undefined) | -7.68 | -11.43 | 15.38 | 10.58 | -0.8 | -5.49 |
| NC(=S)NC(=O)c1ccccc1 | 15.19 | -5.77 | 13.89 | 14.46 | 2.89 | -5.13 |
| COc1cc(/N=N/c2cccc(S(N)(=O)=O)c2)c2ccccc2c1N | -2.34 | 3.92 | -3.15 | 14.2 | 0.44 | -17.61 |
| CCOc1ccc(S(=O)(=O)c2ccc(C)cc2)c2c1no[n+]2[O-] | 12.11 | 5.81 | 11.8 | 9.49 | 1.5 | -13.62 |
| O=C(O)Cc1sc(O)nc1O | 3.49 | -13.46 | 1.48 | 28.66 | 28.5 | -2.77 |
| O=C(O)c1cc(O)ccc1/N=N/c1ccccc1 | 3.85 | -9.66 | 1.52 | 5.36 | 10.2 | -9.07 |
| Cc1ccccc1NC(=O)C(=O)Nc1ccccc1C | 22.64 | -12.42 | 18.63 | -3.39 | 6.51 | 7.92 |
| CCC(C)Nc1nc2c(c(=O)n(C)c(=O)n2C)n1C (centres undefined) | 12.63 | 12.04 | -1.91 | 12.65 | 3.5 | -7.05 |
| COC(=NC(C)C)NC(C)C | 0.33 | -8.49 | 15.21 | 8 | 1.22 | -13.2 |
